Our source for the outcome and AC50 values is PubChem BioAssay (EPA / NIEHS).

Where “and” joins values, the source holds several entries; their conditions need not be identical. Equal entries are not always repeated. Some compounds were tested as several samples or in several runs, with calls that do not always agree. Calls of active or inactive are those of the source. How the source made its calls: active means hit-call score of the fitted dose curve at least 0.9, where 1 is the maximum; inactive means score below 0.9.

A short description of test [1]: APR_HepG2_NuclearSize_72hr: Apredica 72-hour HepG2 Assay for Nuclear Size (AID 2282925). To be noted: high-content imaging, actives raise or lower the signal. Summed up:
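HepG2 cells were exposed to compounds at ten concentrations from 0.39 to 200 uM (duplicate, 0.5% DMSO final) for 72 hr. After fixation in 3.7% formaldehyde, nuclei were stained with Hoechst 33342 (2 ug/mL) and imaged at 20x.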

A short description of test [2]: ATG_CRE_CIS: Attagene CIS-FACTORIAL HepG2 Assay for human cAMP Responsive Element (CRE) binding protein 3 (AID 2282926). To be noted: HepG2 CRE cis-reporter, Attagene multiplexed mRNA; actives raise or lower the signal. Summed up:
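Transfected HepG2 were treated for 24 hours, then RNA was extracted and reporter cDNA amplified with sequence-specific primers. Labelled fragments were separated by capillary electrophoresis, and the CRE signal was fitted bidirectionally with DMSO as baseline.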

Test [3] has as its target CCAAT/enhancer-binding protein beta (Homo sapiens) (UniProt P17676). Put plainly: ATG_C_EBP_CIS: Attagene CIS-FACTORIAL HepG2 Assay for human CCAAT/Enhancer Binding Protein (C/EBP) beta (AID 2282927). To be noted: HepG2 Attagene cis-factorial transcription factor reporter; actives raise or lower the signal. The gist of the method: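 Following a 24 h incubation with test chemical, transfected HepG2 cells yielded RNA whose reporter transcripts were quantified by RT-PCR and fluorescent capillary electrophoresis, with DMSO serving as baseline for bidirectional fitting.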

The nature of test [4]: ATG_CMV_CIS: Attagene CIS-FACTORIAL HepG2 Assay for human CMV (Internal Marker) (AID 2282928).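 Further: endpoint acts as a background internal control marker rather than a target.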 To be noted: HepG2 CMV promoter reporter, transcription factor profiling; actives raise or lower the signal. The gist of the method: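 Cell system: HepG2, transiently transfected multiple reporter units under cis promoters. Exposure: 24 h. Detection: RT-PCR, FAM labeling, HpaI digestion, capillary electrophoresis. Analysis: bidirectional, DMSO baseline.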

Test [5] in a line: ATG_DR4_LXR_CIS: Attagene CIS-FACTORIAL HepG2 Assay for human Liver X Receptor (LXR), DR4 submotif (AID 2282929). To be noted: HepG2 Attagene DR4 cis-reporter, mRNA transcription; actives raise or lower the signal. Summed up: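 HepG2, transient MRTU transfection, cis-element (DR4) promoter; 24 h compound exposure; total RNA → oligo(dT) RT → PCR → 6-FAM primer extension → HpaI cut → CE. Gain/loss vs DMSO, bidirectional fit.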

Test [6] concerns the target Aryl hydrocarbon receptor (Homo sapiens) (UniProt P35869). Put plainly: ATG_Ahr_CIS: Attagene CIS-FACTORIAL HepG2 Assay for human Aryl Hydrocarbon Receptor (Ahr) (AID 2282930). To be noted: HepG2 AhR cis-factorial reporter transcription; actives raise or lower the signal. The gist of the method: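 Values derive from bidirectional fitting against DMSO negative control. Underlying signal: cis-element reporter mRNA in transiently transfected HepG2, harvested 24 h post-dose and measured by RT-PCR plus capillary electrophoresis.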

A short description of test [7]: ATG_AP_1_CIS: Attagene CIS-FACTORIAL HepG2 Assay for human Activator Protein 1 (AP-1) (AID 2282931). To be noted: HepG2 Attagene cis-factorial AP-1 reporter mRNA; actives raise or lower the signal. The gist of the method:
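Transient MRTU transfection of HepG2 → 24 h chemical treatment → RNA isolation, RT-PCR, 6-FAM labelling, HpaI digest → capillary electrophoresis. Fit: bidirectional, DMSO negative control.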

Test [8] can be described thus: ATG_BRE_CIS: Attagene CIS-FACTORIAL HepG2 Assay for human Bone Morphogenetic Protein (BMP) Response Element (BRE) (AID 2282933). To be noted: HepG2 BMP response element reporter, Attagene transcription factor profiling; actives raise or lower the signal. The gist of the method:
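After a 24 h chemical treatment, transiently transfected HepG2 cells were lysed for RNA; reporter transcripts were quantified by fluorescent RT-PCR and capillary electrophoresis, normalised to DMSO.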

Test [9] addresses Transcription factor E2F1 (Homo sapiens) (UniProt Q01094). Kind of test: ATG_E2F_CIS: Attagene CIS-FACTORIAL HepG2 Assay for human E2F Transcription Factor 1 (AID 2282935). To be noted: HepG2 Attagene cis-reporter, E2F reporter RNA transcripts; actives raise or lower the signal. Summed up: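 HepG2 cells transiently transfected with multiplexed cis-element reporter units, dosed for 24 h. Reporter mRNA measured by RT-PCR, 6-FAM primer-extension labeling, HpaI digestion and capillary electrophoresis; bidirectional fit versus DMSO baseline.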

Test [10] is described as follows: ATG_E_Box_CIS: Attagene CIS-FACTORIAL HepG2 Assay for human Enhancer Box (E-box) (AID 2282936). To be noted: HepG2 E-box cis-reporter transcription, actives raise or lower the signal. The gist of the method:
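HepG2 cells transiently transfected with multiplexed cis-element reporter units sensing endogenous transcription factor activity; 24 h compound exposure. Reporter mRNA measured by RT-PCR, 6-FAM primer extension, HpaI digestion and capillary electrophoresis; bidirectional fit versus DMSO.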

Test [11] can be described thus: ATG_M_61_CIS: Attagene CIS-FACTORIAL HepG2 Assay for M61 Transcription Factor (Internal Marker) (AID 2282937). To be noted: HepG2 Attagene CIS-FACTORIAL M61 internal marker reporter; actives raise or lower the signal. The gist of the method:
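Human liver HepG2, transient MRTU transfection (cis promoter elements), 24 h compound. Total RNA → oligo(dT) RT → PCR → FAM label → HpaI → CE. Internal background marker; bidirectional fitting, DMSO = baseline.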

A short description of test [12]: ATG_EGR_CIS: Attagene CIS-FACTORIAL HepG2 Assay for human Early Growth Response 1 (EGR1) (AID 2282938). To be noted: HepG2 Attagene CIS-FACTORIAL EGR reporter mRNA; actives raise or lower the signal. Summed up: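 Transient transfection of human HepG2 with multiple cis-regulated reporter units, chemical exposure 24 h, total RNA isolated. Reverse transcription, PCR, fluorescent labelling and capillary electrophoresis quantify reporter transcripts; activity fitted bidirectionally against DMSO.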

A short description of test [13]: ATG_M_19_CIS: Attagene CIS-FACTORIAL HepG2 Assay for M19 Transcription Factor (Internal Marker) (AID 2282939). To be noted: HepG2 Attagene CIS-FACTORIAL M19 internal marker reporter; actives raise or lower the signal. Summed up: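 In this multiplexed cell assay, transiently transfected HepG2 reporter units report endogenous transcription-factor activity; after 24 hours of treatment, labelled reporter cDNA fragments are quantified by capillary electrophoresis and fitted bidirectionally against DMSO.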

The nature of test [14]: ATG_ERE_CIS: Attagene CIS-FACTORIAL HepG2 Assay for Estrogen Response Element (ERE) (AID 2282940). To be noted: HepG2 ERE cis-reporter, Attagene RNA transcript; actives raise or lower the signal. Summed up: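 Measuring endogenous transcription factor output, the assay doses transfected HepG2 cells for 24 hours and quantifies reporter transcripts by fluorescent RT-PCR and capillary electrophoresis, with DMSO as baseline.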

A short description of test [15]: ATG_Ets_CIS: Attagene CIS-FACTORIAL HepG2 Assay for human Erythroblast Transformation Specific (ETS) (AID 2282941). To be noted: HepG2 ETS cis-reporter transcription, actives raise or lower the signal. The gist of the method:
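After transient cis-reporter transfection, HepG2 cells receive test chemical for 24 h. Reporter mRNA levels, measured by RT-PCR and capillary electrophoresis fluorescence, are analysed bidirectionally relative to the DMSO baseline.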

Test [16] has as its target Hepatocyte nuclear factor 3-beta (Homo sapiens) (UniProt Q9Y261). Kind of test: ATG_FoxA2_CIS: Attagene CIS-FACTORIAL HepG2 Assay for human Forkhead box A2 (FOXA2) (AID 2282942). To be noted: HepG2 cis-reporter transcription factor activity, 24 h; actives raise or lower the signal. Summed up: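 Transient MRTU transfection of HepG2 liver cells; 24 h treatment; total RNA → oligo(dT) RT → PCR → FAM primer extension → HpaI cut → CE. Bidirectional fit vs DMSO.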

A short description of test [17]: ATG_FoxO_CIS: Attagene CIS-FACTORIAL HepG2 Assay for human Forkhead box O (FoxO) (AID 2282943). To be noted: HepG2 Attagene cis-reporter, FoxO element, mRNA; actives raise or lower the signal. Summed up: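 Values reflect reporter mRNA induction or loss in HepG2 cells 24 h post-dosing, fitted bidirectionally with DMSO as negative control and baseline. Detection used RT-PCR and fluorescence capillary electrophoresis.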

Test [18] in a line: ATG_GATA_CIS: Attagene CIS-FACTORIAL HepG2 Assay for human GATA Binding Protein (AID 2282944). To be noted: HepG2 GATA cis-element reporter, Attagene multiplex mRNA; actives raise or lower the signal. The gist of the method: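 Measures endogenous transcription factor-driven reporter mRNA in HepG2 cells transiently carrying cis-regulated constructs. 24 h dosing; RNA via oligo(dT) reverse transcription, PCR, HpaI digestion, capillary electrophoresis; fitted relative to DMSO.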

A short description of test [19]: ATG_AP_2_CIS: Attagene CIS-FACTORIAL HepG2 Assay for human Activator Protein 2 (AP-2) (AID 2282932). To be noted: HepG2 AP-2 cis-reporter, Attagene transcription factor profiling; actives raise or lower the signal. The gist of the method: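 HepG2 cells were transiently transfected with multiple cis-promoter reporter transcription units and dosed for 24 h. Reporter mRNA was measured by RT-PCR with capillary electrophoresis fluorescence; bidirectional fits relative to DMSO baseline.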

For test [20], the target named is Retinoic acid receptor alpha (Homo sapiens) (UniProt P10276). Kind of test: ATG_DR5_RAR_CIS: Attagene CIS-FACTORIAL HepG2 Assay for human Retinoic Acid Receptor Alpha (RARE), DR5 submotif (AID 2282934). To be noted: HepG2 Attagene cis-factorial RARE DR5 reporter, mRNA; actives raise or lower the signal. The gist of the method: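 Endpoint fitted in both directions relative to DMSO as negative control. It reflects DR5 cis-element reporter mRNA induction in transiently transfected HepG2 cells, measured 24 h after dosing through RT-PCR and fluorescent capillary electrophoresis.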
Sequence of Retinoic acid receptor alpha (Homo sapiens) (P10276 whole entry, looked up): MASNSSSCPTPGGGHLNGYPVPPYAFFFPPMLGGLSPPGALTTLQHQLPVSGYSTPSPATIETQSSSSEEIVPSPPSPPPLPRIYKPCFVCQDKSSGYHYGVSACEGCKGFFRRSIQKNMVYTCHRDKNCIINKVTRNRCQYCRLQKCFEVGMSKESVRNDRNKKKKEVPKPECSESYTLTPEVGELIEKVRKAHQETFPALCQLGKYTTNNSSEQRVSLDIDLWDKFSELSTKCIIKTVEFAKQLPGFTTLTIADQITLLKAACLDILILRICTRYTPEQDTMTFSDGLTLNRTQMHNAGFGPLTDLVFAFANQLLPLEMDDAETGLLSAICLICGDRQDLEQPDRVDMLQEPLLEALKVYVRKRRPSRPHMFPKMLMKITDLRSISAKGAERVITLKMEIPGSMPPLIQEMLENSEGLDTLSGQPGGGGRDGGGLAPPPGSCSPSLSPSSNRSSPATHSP

Sequence of Hepatocyte nuclear factor 3-beta (Homo sapiens) (Q9Y261 whole entry, looked up): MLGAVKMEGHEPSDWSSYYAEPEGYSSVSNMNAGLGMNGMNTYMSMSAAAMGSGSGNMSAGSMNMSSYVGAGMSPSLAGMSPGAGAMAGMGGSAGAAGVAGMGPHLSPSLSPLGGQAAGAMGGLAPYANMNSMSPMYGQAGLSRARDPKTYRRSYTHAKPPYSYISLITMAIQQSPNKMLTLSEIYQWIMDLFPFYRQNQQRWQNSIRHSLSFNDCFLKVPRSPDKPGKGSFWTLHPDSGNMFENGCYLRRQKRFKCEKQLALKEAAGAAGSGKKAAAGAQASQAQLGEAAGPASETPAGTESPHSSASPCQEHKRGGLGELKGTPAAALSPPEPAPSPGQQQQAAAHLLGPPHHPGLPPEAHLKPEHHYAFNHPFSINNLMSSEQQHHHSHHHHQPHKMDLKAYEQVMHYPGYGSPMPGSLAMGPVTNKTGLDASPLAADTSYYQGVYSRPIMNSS
Sequence of Transcription factor E2F1 (Homo sapiens) (Q01094 whole entry, looked up): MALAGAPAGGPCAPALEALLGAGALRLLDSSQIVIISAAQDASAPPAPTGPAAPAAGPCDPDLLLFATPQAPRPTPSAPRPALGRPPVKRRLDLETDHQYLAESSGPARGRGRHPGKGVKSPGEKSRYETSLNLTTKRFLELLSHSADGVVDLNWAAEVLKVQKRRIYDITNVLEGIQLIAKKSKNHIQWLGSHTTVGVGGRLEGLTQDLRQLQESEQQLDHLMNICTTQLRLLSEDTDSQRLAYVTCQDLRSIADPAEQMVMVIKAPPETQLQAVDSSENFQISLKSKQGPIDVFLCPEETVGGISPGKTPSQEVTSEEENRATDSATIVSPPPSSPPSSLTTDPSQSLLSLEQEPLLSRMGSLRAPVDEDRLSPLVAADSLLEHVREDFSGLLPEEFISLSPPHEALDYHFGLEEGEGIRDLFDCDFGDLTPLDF
Sequence of Aryl hydrocarbon receptor (Homo sapiens) (P35869 whole entry, looked up): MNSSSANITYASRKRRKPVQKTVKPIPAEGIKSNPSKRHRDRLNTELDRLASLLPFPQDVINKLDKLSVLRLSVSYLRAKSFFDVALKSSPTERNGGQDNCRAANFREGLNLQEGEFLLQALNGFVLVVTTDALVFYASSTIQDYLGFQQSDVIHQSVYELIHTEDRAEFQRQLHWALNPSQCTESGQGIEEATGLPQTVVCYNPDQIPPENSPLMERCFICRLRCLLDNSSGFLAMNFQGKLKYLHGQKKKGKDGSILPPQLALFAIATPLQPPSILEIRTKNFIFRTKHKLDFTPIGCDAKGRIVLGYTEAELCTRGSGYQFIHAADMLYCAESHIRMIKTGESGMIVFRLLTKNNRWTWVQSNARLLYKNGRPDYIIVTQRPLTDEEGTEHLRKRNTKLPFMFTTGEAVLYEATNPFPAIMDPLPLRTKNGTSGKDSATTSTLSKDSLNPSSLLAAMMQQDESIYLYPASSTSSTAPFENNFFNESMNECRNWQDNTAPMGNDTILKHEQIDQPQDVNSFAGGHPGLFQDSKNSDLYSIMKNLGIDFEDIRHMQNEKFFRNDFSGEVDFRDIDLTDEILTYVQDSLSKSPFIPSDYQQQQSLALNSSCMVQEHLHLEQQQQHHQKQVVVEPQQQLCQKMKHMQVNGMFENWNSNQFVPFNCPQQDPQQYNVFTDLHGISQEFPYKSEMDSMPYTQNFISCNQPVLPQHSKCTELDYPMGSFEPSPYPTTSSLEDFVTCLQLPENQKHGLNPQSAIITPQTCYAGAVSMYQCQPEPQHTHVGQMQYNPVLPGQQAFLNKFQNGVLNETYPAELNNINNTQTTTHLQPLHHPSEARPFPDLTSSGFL
Sequence of CCAAT/enhancer-binding protein beta (Homo sapiens) (P17676 whole entry, looked up): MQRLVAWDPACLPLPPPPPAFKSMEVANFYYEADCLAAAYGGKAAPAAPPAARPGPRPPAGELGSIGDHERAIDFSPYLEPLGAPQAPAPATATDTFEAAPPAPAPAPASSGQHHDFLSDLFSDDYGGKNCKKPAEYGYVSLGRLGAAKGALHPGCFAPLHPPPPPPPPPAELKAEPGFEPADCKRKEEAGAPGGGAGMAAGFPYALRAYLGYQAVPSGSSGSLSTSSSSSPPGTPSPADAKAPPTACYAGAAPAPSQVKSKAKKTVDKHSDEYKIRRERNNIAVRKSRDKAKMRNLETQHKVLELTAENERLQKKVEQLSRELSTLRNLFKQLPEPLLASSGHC

The term AC50 denotes the midpoint of the concentration-response curve, whichever way the signal moves. `OCCC(F)(F)C(F)(F)C(F)(F)C(F)(F)C(F)(F)C(F)(F)C(F)(F)C(F)(F)F`: the result in [1], in test [3], in test [4], in [5], in test [6] and in test [7] was inactive. Moreover, the compound was called inactive in test [8], in test [9], in test [10], in test [11], in test [13] and in test [17]. In test [18], the compound was classed as inactive. The AC50 in test [2] was 26.3 µM (active) and 124 µM (active); in test [5] it was 40.1 µM (active); in test [7] it was 39.1 µM (active); in test [10], 261 µM (active); in [12], 26.5 µM (active) and 150 µM (active); in [14], 9.11 µM (active) and 8.41 µM (active). Also, the AC50 in [15] was 50.7 µM (active) and 150 µM (active); in [16], 51.9 µM (active) and 235 µM (active).

On to `O=c1c(-c2ccc(O)cc2)coc2cc(O)ccc12`, for which the outcome in [1], in test [2], in [3], in test [5], in test [6] and in [7] was inactive. The call in test [19], in test [8], in test [20], in test [9], in test [10] and in test [11] was inactive. Also, the result in test [12], in test [15], in [16], in [17] and in [18] was inactive. The half-maximal activity concentration (AC50) was 100 µM (active) and 75.6 µM (active) in test [3]; 69.7 µM (active) in [6]; 410 nM (active) [middle of 4 runs] in [14].

As to `CCCCC(CC)COC(=O)CCCCC(=O)OCc1ccccc1` (stereo not given), the outcome in test [1], in test [2], in [3], in [4], in test [5] and in test [6] was inactive. Also, the call in test [7], in test [19], in test [8], in [20], in test [9] and in [10] was inactive. For the same compound, the compound was called inactive in test [11], in test [12], in [13], in test [14], in test [16] and in test [17]. The result in test [18] was inactive.
